# An excerpt weighted towards active compounds, which were near 12% of everything screened.
# HP1b chromo inh: blocks HP1-beta chromodomain binding to methylated histone tails | Potency, µM (series often up to 114 µM), for the others: top-dose activity change, negative = inhibition, usual class: inhibitors | hit rate 0.56% among 390,000 | P83916 | AID 540317 | AlphaScreen HP1-beta / biotin-H3K9me3 peptide binding; further: nearly all actives have a fitted effect of over 70% in size
# Target sequence (P83916 whole entry, looked up): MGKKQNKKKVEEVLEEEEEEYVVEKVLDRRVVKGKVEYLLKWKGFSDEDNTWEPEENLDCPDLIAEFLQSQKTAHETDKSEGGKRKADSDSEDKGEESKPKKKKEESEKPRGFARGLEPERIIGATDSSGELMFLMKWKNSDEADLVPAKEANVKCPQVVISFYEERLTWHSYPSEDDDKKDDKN
#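 AlphaScreen: HP1-beta (50 nM) preformed 30 min with biotin-H3(1-18)K9me3 peptide (50 nM) in PBS pH 7.4, 0.01% Tween-20. Compound added for 30 min at RT, then streptavidin donor/nickel chelate acceptor beads (10 ug/mL) for 30 min.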
# JMJD2A Tudor inh: inhibitors of human JMJD2A Tudor domain; hit rate 4.4% among 390,000; AlphaScreen JMJD2A-Tudor / H3K4me3 peptide binding; O75164; Potency, µM (titrated, usually from 114 µM), for the others: top-dose activity change, negative = inhibition, hits mostly inhibitors; further: on the % scale 0 is the no-effect control and ±100 the full control effect; nearly all actives have a fitted effect of over 50% in size
# Sfp PPTase inh: Sfp phosphopantetheinyl transferase inhibition | Q9F4F7 | Biochemical Sfp PPTase activity, qHTS | Potency, µM, for the others: largest response in the series, negative = inhibition, usual class: inhibitors | hit rate 3.5% among 310,000;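 further: the enzyme is Sfp with the accession as filed and its product quenches rhodamine fluorescence; 0% = enzyme reaction without inhibitor and -100% = no enzyme wells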
#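 Fluorescence-quenching assay: 15 nM Sfp-PPTase preincubated 15 min at room temperature with compound, then 5 uM rhodamine-CoA and 12.5 uM BHQ-2-labelled YbbR peptide added. Fluorescence (ex 525/em 598 nm) read at start and after 30 min; difference gives rate.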
# PLK1 PBD block: inhibitors of human PLK1 polo-box domain binding. P53350. hit rate 2.8% among 360,000. Plk1 PBD binding of FITC phosphopeptide, fluorescence polarization. Potency, µM, for inactives: max response, negative = inhibition, hits mostly inhibitors. AID 720504; further: series mostly up to about 57 µM; on the % scale 0 is the no-effect control and ±100 the full control effect; nearly all actives have a fitted effect of over 65% in size
# BAZ2B inh: BAZ2B (human) inhibition; AID 504333; AlphaScreen BAZ2B-H3K14Ac peptide displacement; Q9UIF8; hit rate 4.4% among 360,000; Potency, µM (titrated, usually from 114 µM), without a hit: at the highest dose activity change, negative = inhibition, actives largely listed as inhibitors; further: on the % scale 0 is the no-effect control and ±100 the full control effect; nearly all actives have a fitted effect of over 60% in size
#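 BAZ2B (50 nM) with biotin-H3(5-23)K14Ac peptide (50 nM) in PBS pH 7.4, 0.01% Tween-20, preformed 30 min, then compound 30 min at room temperature; top concentration 110uM. AlphaScreen streptavidin donor/nickel chelate acceptor beads (10 ug/mL final), 20 min dark, signal read.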
# G9a block: inhibitors of human histone lysine methyltransferase G9a. Q96KQ7. G9a H3K9 monomethylation, AlphaScreen, 2 h. Potency, µM (doses to about 102 µM), inactives show at the top dose activity, negative = inhibition, most hits filed as inhibitors. hit rate 8.8% among 350,000. AID 504332; further: on the % scale 0 is the no-effect control and ±100 the full control effect; nearly all actives have a fitted effect of over 75% in size
# Target sequence (Q96KQ7 913-1193 limits assumed): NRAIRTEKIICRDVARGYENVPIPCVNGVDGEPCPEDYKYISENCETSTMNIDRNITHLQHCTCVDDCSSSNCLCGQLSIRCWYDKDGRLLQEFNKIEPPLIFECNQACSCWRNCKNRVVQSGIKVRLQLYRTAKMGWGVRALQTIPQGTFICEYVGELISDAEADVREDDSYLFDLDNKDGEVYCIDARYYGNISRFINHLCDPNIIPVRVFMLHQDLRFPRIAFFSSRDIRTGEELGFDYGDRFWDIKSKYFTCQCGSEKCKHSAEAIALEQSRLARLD
#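 Step 1: enzyme (final 20 nM) with compound, 15 min RT. Step 2: substrate peptide 500 nM and SAM 20 uM, 2 h RT. Step 3: anti-H3K9me1 antibody and AlphaScreen beads, 10 min, then plate read.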
# * marks the source's active call; other numbers are inactive results; ? = inconclusive; / = not tested or not shown; [ ] = another dose, or the depositor's remark. The call rests on the fitted dose curve; in most records, active means well fitted curve in the direction sought with a large enough effect; inconclusive means small, poorly fitted or top-dose-only effect, or another doubt; inactive means no such curve, though single readings can be large; an effect the other way counts as inactive or inconclusive. Potency means the concentration at half of the fitted maximal effect.
SMILES,HP1b chromo inh,JMJD2A Tudor inh,Sfp PPTase inh,PLK1 PBD block,BAZ2B inh,G9a block
COc1ccccc1N1CCN(C(=O)CCS(=O)(=O)c2cc(Br)cc3c2N(C(=O)C2CC2)CC3)CC1,22%,-11%,/,/,-1%,-18%[59 µM]
CCCCNc1cc(NC2CCCCC2)c2c3c(onc13)-c1ccccc1C2=O,?,10µM*,/,/,1.8µM*,2µM*
Cc1ccc2nc(NC(=O)CSc3nc(=O)n(CCN(C)C)c4c3CCCC4)sc2c1,-7%,-22%,/,-6%,-23%,?
CC(=O)N1CCN(c2ccc(NC(=O)C(c3ccccc3)c3ccccc3)cc2)CC1,-7%,?,4%,10%,-39%,50µM*
S=c1[nH]c2cc(-c3ccccc3)ccc2o1,14%[57 µM],-20%,?,?,?,10µM*
COc1ccc(/C=C2\N=C(C)OC2=O)cc1OC(C)=O,10%,-14%,-17%,-25%,-2%,28µM*
COC(=O)c1ccc(CN2CCN(CC=C(C)C)C(CCO)C2)cc1 (stereo unspecified),41%,5%,14%,-1%,?,45µM*
CC(=O)Oc1cc2c(c(C)c1OC(C)=O)CC=C1[C@]3(C)CC[C@]4(C)CC[C@@](C)(C(=O)O)CC4[C@]3(C)CC[C@]12C (stereo partly specified),/,/,-3%,/,/,/
N=C(N)SCc1ccc(O)c([N+](=O)[O-])c1,11%,-8%[11.4 µM],79µM*,-28%,-22%,32µM*
O=C(c1ccc2c(c1)N(Cc1ccc(F)cc1)C(=O)c1ccccc1S2(=O)=O)N1CCCCC1,7%,-31%,/,/,-25%,0%[59 µM]
Cc1cccc(C(O)c2ncc(-c3ccc(Cl)cc3)[nH]2)c1C (stereo unspecified),/,/,/,-2%,/,/
CC(=O)N1CCN(CC(O)COc2ccc(Br)cc2)CC1 (stereo unspecified),?,18µM*,-22%,-2%,56µM*,8.9µM*
COc1cc(CN(CCN(C)C)Cc2ccccc2)ccc1OCc1ccccc1,?,1µM*,-18%,8%,40µM*,32µM*
CC1CC(C)CN(C(=O)CCNS(=O)(=O)c2ccc3c(c2)CCC(=O)N3)C1 (stereo unspecified),25%,-3%,22%,6%,-1%,7%
O=C(N/N=C/c1cc(Cl)cc(Cl)c1O)c1ccncc1,49%,22µM*,15%,8%,10µM*,-4%
COc1ccc(CC(=O)Nc2ccc(C(C)=O)cc2)cc1,44%,-10%,50µM*,-15%,?,11%[12.7 µM]
CC(C)(C)C(=O)OCCNc1nc(-c2cccs2)nc2ccccc12,53%,-9%,/,/,/,/
COC(=O)CC1=COC2OCC3=CC[C@@H]1C32 (stereo partly specified),/,/,34%,/,/,/
Cc1ccc(/C(O)=C2\C(=O)C(=O)N(c3cc(C)on3)C2c2cccc(Br)c2)cc1 (stereo unspecified),8%,-18%,?,-13%,21%,26%[59 µM]
CCN1CCN(c2ncc3c(n2)CCN(Cc2cc(Br)cs2)C3)CC1,4%,79µM*,/,/,50µM*,22µM*
O=c1cc(CN2CCCCC2)c2ccccc2o1,/,/,/,-5%,/,/
Cc1cc2nc3c(=O)[nH]c(=O)nc-3n(C[C@H](O)[C@H](O)[C@H](O)COP(=O)(O)OP(=O)(O)OC[C@H]3O[C@@H](n4cnc5c(N)ncnc54)[C@H](O)[C@@H]3O)c2cc1C,/,/,1%,/,/,-29%[12.7 µM]
CCN(C(=O)Cn1c(C(=O)OC)cc2sccc21)c1cccc(C)c1,17%,-18%,/,/,-3%,-2%[59 µM]
CN(C)/C=C1\C(=O)NN=C1c1ccccc1,34%,-3%,0%,-1%,-27%,50µM*
Cc1ccc(N2CCN(C(=O)C(=O)c3cccc([N+](=O)[O-])c3)CC2)cc1,/,/,/,-13%,/,/
SMILES,HP1b chromo inh,JMJD2A Tudor inh,Sfp PPTase inh,PLK1 PBD block,BAZ2B inh,G9a block
CCOC(=O)c1c(-c2ccc(C)cc2)csc1NC(=O)c1cc(=O)c2ccc(C)cc2o1,15%,-7%,/,/,-3%,-20%[59 µM]
CCSc1oc(-c2ccco2)nc1S(=O)(=O)c1ccc(C)cc1,29%,-13%,-11%,-20%,-31%,25µM*
Cc1ccc(C(=O)N/C(=C/c2ccccc2F)C(=O)NCCCn2ccnc2)cc1,5%,-14%,22%,27µM*,-33%,9%
CCN(CC)C(=O)Cn1nnc2sc(-c3ccccc3)cc2c1=O,21%,-24%,/,/,-22%,7%[59 µM]
COc1cc(NC(=O)Cn2c(=O)n(CC(=O)NCCc3ccc(OC)c(OC)c3)c(=O)c3sccc32)cc(OC)c1,35%,-15%,/,/,0%,1%[59 µM]
O=C1C=C(c2ccc3ncccc3c2)C[C@@H](c2ccc3c(c2)OCO3)C1,11%,?,/,2%,?,3%[2.33 µM]
O=C(CCCC(=O)NCc1ccc(F)cc1)NCc1ccc(F)cc1,-30%,-31%,13%,24µM*,-13%,21%
O=C/C(=C\Nc1ccccn1)c1nc2ccccc2o1,9%,40µM*,-20%,-9%,79µM*,1%[59 µM]
CC(=O)Nc1cc(C(=O)NCc2ccccc2Cl)ccc1Sc1ccc(F)cc1,38%,-18%,/,/,2%,8%[59 µM]
CCOC(=O)c1[nH]c(C)c(/C(O)=C2\C(=O)C(=O)N(CCN3CCOCC3)C2c2ccco2)c1C (stereo unspecified),20%,-14%,1%,-7%,?,40µM*
c1ccc(-c2ccccc2OCCN2CCOCC2)cc1,20µM*,14µM*,-32%,-4%,79µM*,10µM*
CCOC(=O)c1nn(-c2ccc(C)c(C)c2)c(=O)c(C#N)c1C,29%,-27%,9%,-4%,-38%,45µM*
CCOC(=O)CCNCc1ccc(OC)c(OC)c1,14%,-15%[11.4 µM],-2%,24µM*,3%,5%[12.7 µM]
COc1ccc(C2CC(=O)C=C(NNS(=O)(=O)c3ccc(C)cc3)C2)cc1 (stereo unspecified),14%,-27%,-7%,-8%,-33%,9%
COc1ccc(-n2c(SCC(=O)Nc3ccc(C(=O)O)cc3)nnc2-c2ccccc2)cc1OC,47%,-18%,15%,-12%,56µM*,?
CC(C)(C)c1ccc(C(=O)Nc2ccc(N3CCOCC3)cc2)cc1,-3%,-25%,-3%,-4%,-9%,-13%[12.7 µM]
COc1ccc(NC(=S)NC23CC4CC(CC(C4)C2)C3)cc1OC,38%,-5%,32%,2%,-18%,21%
CCOC(=O)c1c(-c2ccccc2)oc2ccc(OCC)cc12,268%,257%,?,-2%,301%,342%
Cc1ccc(C)c(NC(=O)CCC(=O)NNC(=S)Nc2ccccc2)c1,54%,0%,12%,-10%,-14%,50µM*
Cc1ccc(SCCC(=O)NC(C)C)cc1,38%,5%,0%,0%,2%,6%[59 µM]
Cc1ccc(S(=O)(=O)/N=C(/NC(=S)Nc2cccc(C)c2)c2ccccc2)cc1,?,-35%,50µM*,?,-4%,?

# Compound activity deposited in PubChem BioAssay by National Center for Advancing Translational Sciences (NCATS).
